Tests used:
[1] = target: Tyrosine-protein kinase receptor UFO (Homo sapiens) (UniProt P30530); conditions: at 1 µM
[2] = target: Tyrosine-protein kinase Blk (Homo sapiens) (UniProt P51451); conditions: at 0.1 µM
[3] = target: Tyrosine-protein kinase Blk (Homo sapiens) (UniProt P51451); conditions: at 1 µM
[4] = target: T1, Cytoplasmic tyrosine-protein kinase BMX (Homo sapiens) (UniProt P51813); conditions: at 0.1 µM
T1 sequence (whole entry): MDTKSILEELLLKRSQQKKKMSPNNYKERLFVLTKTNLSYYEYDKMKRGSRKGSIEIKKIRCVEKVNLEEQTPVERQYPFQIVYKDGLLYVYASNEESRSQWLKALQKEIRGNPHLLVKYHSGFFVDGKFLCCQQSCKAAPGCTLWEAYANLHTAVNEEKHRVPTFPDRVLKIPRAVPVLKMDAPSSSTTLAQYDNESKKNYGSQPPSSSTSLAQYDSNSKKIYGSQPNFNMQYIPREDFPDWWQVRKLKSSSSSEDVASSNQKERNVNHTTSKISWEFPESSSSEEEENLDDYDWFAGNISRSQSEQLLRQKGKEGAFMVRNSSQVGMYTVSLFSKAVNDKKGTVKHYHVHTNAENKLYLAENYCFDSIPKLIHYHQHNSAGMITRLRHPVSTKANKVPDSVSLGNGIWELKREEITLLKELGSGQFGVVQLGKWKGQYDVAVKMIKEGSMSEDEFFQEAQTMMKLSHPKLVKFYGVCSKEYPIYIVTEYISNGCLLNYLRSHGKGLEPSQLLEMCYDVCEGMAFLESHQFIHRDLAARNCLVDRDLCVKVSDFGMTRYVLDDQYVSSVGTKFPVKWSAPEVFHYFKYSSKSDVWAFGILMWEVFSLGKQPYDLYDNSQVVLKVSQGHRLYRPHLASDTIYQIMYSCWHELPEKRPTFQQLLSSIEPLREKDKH

[5] = target: T1, Cytoplasmic tyrosine-protein kinase BMX (Homo sapiens); conditions: at 1 µM
[6] = target: Protein-tyrosine kinase 6 (Homo sapiens) (UniProt Q13882); conditions: at 0.1 µM
Protein-tyrosine kinase 6 (Homo sapiens), sequence (Q13882 whole entry, looked up): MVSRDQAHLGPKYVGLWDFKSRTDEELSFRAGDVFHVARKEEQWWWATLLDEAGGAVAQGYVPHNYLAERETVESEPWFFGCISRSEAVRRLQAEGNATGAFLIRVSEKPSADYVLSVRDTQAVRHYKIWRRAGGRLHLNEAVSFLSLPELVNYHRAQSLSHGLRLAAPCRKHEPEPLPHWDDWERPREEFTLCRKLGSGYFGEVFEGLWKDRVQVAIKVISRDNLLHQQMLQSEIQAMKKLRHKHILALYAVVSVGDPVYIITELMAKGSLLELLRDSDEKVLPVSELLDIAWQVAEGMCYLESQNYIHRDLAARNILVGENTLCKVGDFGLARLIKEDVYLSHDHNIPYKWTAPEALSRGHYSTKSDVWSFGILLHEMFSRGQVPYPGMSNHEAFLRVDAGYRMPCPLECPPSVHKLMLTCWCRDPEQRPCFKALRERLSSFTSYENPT

[7] = target: Protein-tyrosine kinase 6 (Homo sapiens) (UniProt Q13882); conditions: at 1 µM
[8] = target: Tyrosine-protein kinase BTK (Homo sapiens) (UniProt Q06187); conditions: at 0.1 µM
Tyrosine-protein kinase BTK (Homo sapiens), sequence (Q06187 whole entry): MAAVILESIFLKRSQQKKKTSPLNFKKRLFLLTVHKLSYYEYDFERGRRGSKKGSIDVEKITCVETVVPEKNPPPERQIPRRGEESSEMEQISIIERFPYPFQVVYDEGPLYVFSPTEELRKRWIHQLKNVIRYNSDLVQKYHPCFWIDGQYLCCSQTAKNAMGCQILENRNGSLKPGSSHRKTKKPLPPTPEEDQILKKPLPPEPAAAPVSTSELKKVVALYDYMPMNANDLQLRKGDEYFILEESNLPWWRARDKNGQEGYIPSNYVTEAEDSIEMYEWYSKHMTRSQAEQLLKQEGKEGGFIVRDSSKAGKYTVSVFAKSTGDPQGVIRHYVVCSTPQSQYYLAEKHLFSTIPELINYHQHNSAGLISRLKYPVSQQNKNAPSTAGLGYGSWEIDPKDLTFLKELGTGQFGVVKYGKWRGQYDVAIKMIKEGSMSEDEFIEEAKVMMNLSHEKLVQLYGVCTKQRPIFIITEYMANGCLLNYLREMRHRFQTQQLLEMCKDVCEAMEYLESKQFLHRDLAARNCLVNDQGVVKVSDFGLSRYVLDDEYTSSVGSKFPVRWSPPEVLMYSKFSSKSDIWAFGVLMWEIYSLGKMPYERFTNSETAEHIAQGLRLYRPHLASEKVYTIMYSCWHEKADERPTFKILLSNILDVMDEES

[9] = target: Tyrosine-protein kinase BTK (Homo sapiens) (UniProt Q06187); conditions: at 1 µM
[10] = target: Tyrosine-protein kinase CSK (Homo sapiens) (UniProt P41240); conditions: at 0.1 µM;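 note: value given is the averaged percent inhibition of CSK kinase activity, from the GSK PKIS kinase inhibitor set screening panel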
Tyrosine-protein kinase CSK (Homo sapiens), sequence (P41240 2-450 limits assumed): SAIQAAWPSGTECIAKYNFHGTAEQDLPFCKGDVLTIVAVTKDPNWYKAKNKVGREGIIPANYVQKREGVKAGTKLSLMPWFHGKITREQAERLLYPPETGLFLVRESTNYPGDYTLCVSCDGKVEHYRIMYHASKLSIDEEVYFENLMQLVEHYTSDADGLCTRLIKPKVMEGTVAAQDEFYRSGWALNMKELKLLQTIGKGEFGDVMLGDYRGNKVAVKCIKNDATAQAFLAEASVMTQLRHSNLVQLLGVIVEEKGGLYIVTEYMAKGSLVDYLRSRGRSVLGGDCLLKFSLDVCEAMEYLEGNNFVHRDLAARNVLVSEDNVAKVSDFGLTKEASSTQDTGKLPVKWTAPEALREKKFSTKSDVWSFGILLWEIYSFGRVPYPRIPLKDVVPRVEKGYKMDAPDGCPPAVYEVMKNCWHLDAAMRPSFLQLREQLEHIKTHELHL

Tyrosine-protein kinase Blk (Homo sapiens), sequence (P51451 2-505 limits assumed): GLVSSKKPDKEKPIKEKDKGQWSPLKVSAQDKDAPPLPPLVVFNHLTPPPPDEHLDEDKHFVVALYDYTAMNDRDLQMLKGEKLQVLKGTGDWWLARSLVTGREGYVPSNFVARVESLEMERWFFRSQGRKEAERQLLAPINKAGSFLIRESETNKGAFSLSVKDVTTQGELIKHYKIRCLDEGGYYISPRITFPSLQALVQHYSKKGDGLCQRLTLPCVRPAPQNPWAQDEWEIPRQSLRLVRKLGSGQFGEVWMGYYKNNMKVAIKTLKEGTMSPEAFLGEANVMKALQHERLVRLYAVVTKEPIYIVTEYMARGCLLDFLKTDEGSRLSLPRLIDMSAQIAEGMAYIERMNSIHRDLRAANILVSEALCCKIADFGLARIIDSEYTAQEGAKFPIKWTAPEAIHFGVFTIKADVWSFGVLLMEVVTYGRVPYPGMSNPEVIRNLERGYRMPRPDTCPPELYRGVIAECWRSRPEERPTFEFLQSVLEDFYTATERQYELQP
Tyrosine-protein kinase receptor UFO (Homo sapiens), sequence (P30530 whole entry): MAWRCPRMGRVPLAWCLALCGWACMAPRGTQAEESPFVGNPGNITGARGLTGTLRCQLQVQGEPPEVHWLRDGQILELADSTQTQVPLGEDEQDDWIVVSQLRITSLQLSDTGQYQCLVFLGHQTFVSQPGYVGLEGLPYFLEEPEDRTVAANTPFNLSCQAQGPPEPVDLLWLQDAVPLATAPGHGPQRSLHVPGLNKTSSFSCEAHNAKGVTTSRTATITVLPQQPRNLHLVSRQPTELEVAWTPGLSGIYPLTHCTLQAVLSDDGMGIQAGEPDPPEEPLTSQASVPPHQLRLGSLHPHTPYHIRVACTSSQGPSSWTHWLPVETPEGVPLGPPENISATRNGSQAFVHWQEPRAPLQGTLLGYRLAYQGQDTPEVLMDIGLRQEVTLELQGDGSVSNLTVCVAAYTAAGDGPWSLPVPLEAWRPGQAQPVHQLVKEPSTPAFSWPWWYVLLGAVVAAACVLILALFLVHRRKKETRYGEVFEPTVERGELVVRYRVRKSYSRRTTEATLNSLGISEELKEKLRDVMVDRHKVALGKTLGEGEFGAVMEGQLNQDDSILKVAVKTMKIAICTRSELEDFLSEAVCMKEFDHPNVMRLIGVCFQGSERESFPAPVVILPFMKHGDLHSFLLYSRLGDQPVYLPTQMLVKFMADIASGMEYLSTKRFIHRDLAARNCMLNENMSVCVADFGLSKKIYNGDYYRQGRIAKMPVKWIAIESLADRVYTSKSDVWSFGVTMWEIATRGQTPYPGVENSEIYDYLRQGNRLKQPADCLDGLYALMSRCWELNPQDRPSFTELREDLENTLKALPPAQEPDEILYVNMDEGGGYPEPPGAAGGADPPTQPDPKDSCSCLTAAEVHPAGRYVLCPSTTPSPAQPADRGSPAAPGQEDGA

Work on `CS(=O)(=O)CCNCc1ccc(-c2ccc3ncnc(Nc4ccc(OCc5ccccc5)c(C(F)(F)F)c4)c3c2)o1` yielded an inhibition [1] of -6.09%, an inhibition [2] of 3.53% and an inhibition [3] of 4.36%. The inhibition [4] was 2.52%, the inhibition [5] was 1.86% and the inhibition [6] was 3.06%. It also gave an inhibition [7] of 3.52%, an inhibition [8] of 1.47% and an inhibition [9] of 1.16%. It also gave an inhibition [10] of 0.54%.

Compound `c1ccc(COc2ccc(Nc3ncnc4ccc(-c5ccco5)cc34)cc2)cc1` has an inhibition [1] of 2.06%, an inhibition [2] of 1.56% and an inhibition [3] of 3.68%. For the same compound, the inhibition [4] was -1%, the inhibition [5] was 2.02% and the inhibition [6] was 1.6%. For the same compound, the inhibition [7] was 2.35%, the inhibition [8] was 0.63% and the inhibition [9] was 1.73%. The inhibition [10] was 0.39%.

Compound `CCc1nn2ncccc2c1-c1ccnc(NC2CC2)n1` has an inhibition [1] of -2.77%, an inhibition [2] of 1.77% and an inhibition [3] of 3.32%. The inhibition [4] was 3.6%, the inhibition [5] was 5.18% and the inhibition [6] was -0.52%. For the same compound, the inhibition [7] was 1.65%, the inhibition [8] was 0.24% and the inhibition [9] was 0.76%. The inhibition [10] was 0.85%.

`COc1ccc(-c2cc(-c3c[nH]nc3-c3ccccn3)ccn2)cc1` showed an inhibition [1] of -5.64%, an inhibition [2] of 4.09% and an inhibition [3] of 3.9%. It also gave an inhibition [4] of -1.41%, an inhibition [5] of 5.27% and an inhibition [6] of 6.49%. It also gave an inhibition [7] of 7.25%, an inhibition [8] of 2.09% and an inhibition [9] of 1.28%. It also gave an inhibition [10] of 7.77%.

`CC(=O)Nc1cccc(C#Cc2cncnc2Nc2ccc(OCc3cccc(F)c3)c(Cl)c2)c1` gave an inhibition [1] of 1.6%, an inhibition [2] of 2.4% and an inhibition [3] of 1.37%. It also gave an inhibition [4] of 0.73%, an inhibition [5] of 4.15% and an inhibition [6] of 1.35%. It also gave an inhibition [7] of 1.55%, an inhibition [8] of 2.74% and an inhibition [9] of 5.12%. For the same compound, the inhibition [10] was 5.08%.

In the case of `Fc1ccc(-c2nn3ccccc3c2-c2ccncc2)cc1`, the inhibition [1] is reported as 0.78%, the inhibition [2] is reported as 0.92% and the inhibition [3] is reported as 2.66%. The inhibition [4] was -1.75%, the inhibition [5] was 1.42% and the inhibition [6] was -1.18%. It also gave an inhibition [7] of 7.58%, an inhibition [8] of -2.02% and an inhibition [9] of -1.29%. It also gave an inhibition [10] of -0.04%.

With `CCn1c(-c2nonc2N)nc2ccccc21` the inhibition [1] was 0.96%, the inhibition [2] was 1.38% and the inhibition [3] was 3.02%. The inhibition [4] was -0.5%, the inhibition [5] was 3.8% and the inhibition [6] was 4.51%. The inhibition [7] was 3.44%, the inhibition [8] was 1.6% and the inhibition [9] was 2.63%. It also gave an inhibition [10] of 2.25%.

`COC(=O)Nc1nc2ccc(Oc3ccc(NC(=O)Nc4cccc(Cl)c4)cc3)cc2[nH]1` gave an inhibition [1] of 6.96%, an inhibition [2] of 0.1% and an inhibition [3] of 1.79%. The inhibition [4] was 1.98%, the inhibition [5] was 1.28% and the inhibition [6] was 0.55%. It also gave an inhibition [7] of -0.38%, an inhibition [8] of 0.06% and an inhibition [9] of -0.37%. It also gave an inhibition [10] of 1.23%.

For `Clc1ccc(-c2nn3ncccc3c2-c2ccnc(Nc3ccccc3)n2)cc1`, the inhibition [1] was -0.77%, the inhibition [2] was 3.97% and the inhibition [3] was 15%. For the same compound, the inhibition [4] was -0.61%, the inhibition [5] was 13.9% and the inhibition [6] was 7.5%. For the same compound, the inhibition [7] was 40.2%, the inhibition [8] was 0.8% and the inhibition [9] was 2.63%. It also gave an inhibition [10] of 0.47%.

In the case of `CC(C)(CO)CNC(=O)c1ccc2c(c1)/C(=N/Nc1ccc(S(N)(=O)=O)cc1)C(=O)N2`, the inhibition [1] is reported as 6.57%, the inhibition [2] is reported as -0.9% and the inhibition [3] is reported as 10.8%. For the same compound, the inhibition [4] was -1.83%, the inhibition [5] was 0.67% and the inhibition [6] was -2.27%. The inhibition [7] was -0.34%, the inhibition [8] was 0.27% and the inhibition [9] was -2.23%. For the same compound, the inhibition [10] was 0.77%.

Work on `Nc1ncc(-c2cccc(S(N)(=O)=O)c2)c2scc(-c3ccc(F)c(Cl)c3)c12` yielded an inhibition [1] of -2.44%, an inhibition [2] of 5.6% and an inhibition [3] of 28.2%. For the same compound, the inhibition [4] was 14.5%, the inhibition [5] was 56.5% and the inhibition [6] was 7.08%. The inhibition [7] was 47.5%, the inhibition [8] was 3.15% and the inhibition [9] was 25.1%. For the same compound, the inhibition [10] was 23.1%.

`COC(=O)c1sc(-n2cnc3cc(OC)c(OC)cc32)cc1OCc1ccccc1C(F)(F)F` showed an inhibition [1] of -2.03%, an inhibition [2] of 3.54% and an inhibition [3] of 22.4%. For the same compound, the inhibition [4] was 3.04%, the inhibition [5] was 6.66% and the inhibition [6] was 2.66%. The inhibition [7] was 4.35%, the inhibition [8] was -0.65% and the inhibition [9] was 1.6%. The inhibition [10] was 1.76%.

For `Nc1nc(-c2ccc(F)cc2)c(-c2ccc3ncccc3n2)s1`, the inhibition [1] was -3.07%, the inhibition [2] was 4.2% and the inhibition [3] was 12.1%. For the same compound, the inhibition [4] was -2.65%, the inhibition [5] was 6.23% and the inhibition [6] was 7.59%. The inhibition [7] was 20.6%, the inhibition [8] was 0.27% and the inhibition [9] was 0.99%. It also gave an inhibition [10] of 5.94%.

`CCNC(=O)O[C@H]1CN[C@H](C#Cc2cc3ncnc(Nc4ccc(OCc5cccc(F)c5)c(Cl)c4)c3s2)C1` showed an inhibition [1] of -3.57%, an inhibition [2] of 2.3% and an inhibition [3] of 2.43%. For the same compound, the inhibition [4] was -0.06%, the inhibition [5] was 2.73% and the inhibition [6] was 3.17%. For the same compound, the inhibition [7] was 5.56%, the inhibition [8] was 1.15% and the inhibition [9] was 1.29%. The inhibition [10] was 5.58%.

In the case of `COc1cc2c(cc1Nc1nc(Nc3ccsc3C(N)=O)c3cc[nH]c3n1)N(C(=O)CN(C)C)CCC2(C)C`, the inhibition [1] is reported as 85.5%, the inhibition [2] is reported as 3.19% and the inhibition [3] is reported as 6.26%. The inhibition [4] was 3.79%, the inhibition [5] was 5.73% and the inhibition [6] was 5.95%. It also gave an inhibition [7] of 19.2%, an inhibition [8] of 0.08% and an inhibition [9] of 1.1%. It also gave an inhibition [10] of 2.59%.

`CCn1c(-c2nonc2N)nc2cnc(Oc3cccc(NC(=O)c4ccc(N(C)C)cc4)c3)cc21` gave an inhibition [1] of -3.3%, an inhibition [2] of 0.9% and an inhibition [3] of 2.27%. For the same compound, the inhibition [4] was 1.63%, the inhibition [5] was 1.66% and the inhibition [6] was -0.08%. The inhibition [7] was -0.57%, the inhibition [8] was -0.86% and the inhibition [9] was -0.69%. For the same compound, the inhibition [10] was 2.19%.
